Laboratory results: ChEMBL document CHEMBL2218924, “A broad activity screen in support of a chemogenomic map for kinase signalling research and drug discovery” (Biochem J, 2013)

Each molecule was assayed against Homeodomain-interacting protein kinase 1 (Homo sapiens) (UniProt Q86Z02). Details: at 1 µM.
Homeodomain-interacting protein kinase 1 (Homo sapiens), sequence (Q86Z02 whole entry, looked up): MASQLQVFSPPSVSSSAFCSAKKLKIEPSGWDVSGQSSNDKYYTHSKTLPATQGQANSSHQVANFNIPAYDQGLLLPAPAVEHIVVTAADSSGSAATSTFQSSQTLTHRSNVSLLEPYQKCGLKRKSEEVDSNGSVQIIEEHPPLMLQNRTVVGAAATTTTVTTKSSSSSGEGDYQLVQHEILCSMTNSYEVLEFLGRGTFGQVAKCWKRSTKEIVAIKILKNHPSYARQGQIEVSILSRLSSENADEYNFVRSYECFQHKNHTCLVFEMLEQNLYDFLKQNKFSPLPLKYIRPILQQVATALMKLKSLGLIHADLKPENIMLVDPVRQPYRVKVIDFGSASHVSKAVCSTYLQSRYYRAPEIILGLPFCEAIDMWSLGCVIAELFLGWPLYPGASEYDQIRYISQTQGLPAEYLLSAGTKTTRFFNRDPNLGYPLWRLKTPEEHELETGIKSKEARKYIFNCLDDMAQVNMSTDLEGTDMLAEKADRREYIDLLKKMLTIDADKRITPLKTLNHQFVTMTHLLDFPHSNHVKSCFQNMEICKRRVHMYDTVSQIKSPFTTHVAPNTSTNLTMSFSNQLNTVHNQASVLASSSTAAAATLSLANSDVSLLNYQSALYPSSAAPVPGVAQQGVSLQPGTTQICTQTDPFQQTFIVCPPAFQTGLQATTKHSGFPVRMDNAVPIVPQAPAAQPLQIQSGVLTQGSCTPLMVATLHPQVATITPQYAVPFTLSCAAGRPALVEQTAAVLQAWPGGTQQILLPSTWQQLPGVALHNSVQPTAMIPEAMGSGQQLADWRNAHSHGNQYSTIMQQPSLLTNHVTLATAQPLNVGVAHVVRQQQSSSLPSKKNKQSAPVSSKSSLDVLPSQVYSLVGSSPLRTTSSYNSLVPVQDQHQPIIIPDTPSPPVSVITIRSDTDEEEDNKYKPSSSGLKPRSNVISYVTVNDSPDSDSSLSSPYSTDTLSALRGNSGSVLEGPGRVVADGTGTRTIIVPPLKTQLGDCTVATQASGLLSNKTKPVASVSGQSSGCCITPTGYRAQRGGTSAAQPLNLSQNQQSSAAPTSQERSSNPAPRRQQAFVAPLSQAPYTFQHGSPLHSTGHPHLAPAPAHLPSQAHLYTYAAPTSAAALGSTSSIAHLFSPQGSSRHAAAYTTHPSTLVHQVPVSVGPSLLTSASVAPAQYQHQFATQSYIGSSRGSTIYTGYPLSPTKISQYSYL
COc1cc2nccc(Oc3ccc(NC(=S)NC(=O)c4ccccc4C)cc3)c2cc1OC showed a residual activity of 93%. In the case of CC(C)(C)n1nc(Cc2cccc3ccccc23)c2c(N)ncnc21, the residual activity is reported as 95%. O=C(NC(NC(=S)Nc1ccc(F)c([N+](=O)[O-])c1)C(Cl)(Cl)Cl)C(c1ccccc1)c1ccccc1 (stereo not given) was tested, and the residual activity was 99%. For O=C1NC(=O)c2c1c1c3ccccc3[nH]c1n1cncc21, the residual activity was 77%. For Nc1ncnc2c1c(-c1ccc(Oc3ccccc3)cc1)cn2C1CCCC1, the residual activity was 86%. Molecule O=c1cc(N2CCOCC2)oc2c1ccc1ccccc12 has a residual activity of 90%. For CCCC(=O)Oc1ccc2[nH]c(C(=O)c3cc4ccccc4[nH]3)cc2c1, the residual activity was 98%. CCN(CC)CCNC(=O)c1c(C)[nH]c(/C=C2\C(=O)Nc3ccc(Cl)cc32)c1C was tested, and the residual activity was 32%. O=C(CCCc1ccc(-c2ccccc2F)cc1)Nc1ccc(O)cc1 showed a residual activity of 108%. NC(=O)Nc1sc(-c2ccc(F)cc2)cc1C(N)=O gave a residual activity of 106%. O=C(c1ccccc1)c1ccc(N2CCOCC2)cc1O showed a residual activity of 98%. O=C(O)/C=C/c1cc(Br)c(Br)c(Br)c1Br showed a residual activity of 93%. O=c1cc(N2CCNCC2)oc2c(-c3ccccc3)cccc12 was tested, and the residual activity was 101%. O=C1Nc2ccc(Cl)cc2/C1=C/c1cc(Cl)c(O)c(Cl)c1 showed a residual activity of 93%. For CC(C)c1nn(-c2c(Cl)cccc2Cl)c2nc(Cc3ccc(OCCO)cc3)[nH]c(=O)c12, the residual activity was 104%. Nc1nc(Nc2ccc(S(N)(=O)=O)cc2)nn1C(=O)c1c(F)cccc1F gave a residual activity of 75%.

Each molecule was assayed against Homeodomain-interacting protein kinase 1 (Homo sapiens) (UniProt Q86Z02). Details: at 10 µM.
In the case of COc1ccc2c(c1)c(C1=C(c3c[nH]c4ccccc34)C(=O)NC1=O)cn2CCCN(C)C, the residual activity is reported as 34%. Work on CC(C)(C)n1nc(Cc2cccc3ccccc23)c2c(N)ncnc21 yielded a residual activity of 107%. Molecule O=C(NC(NC(=S)Nc1ccc(F)c([N+](=O)[O-])c1)C(Cl)(Cl)Cl)C(c1ccccc1)c1ccccc1 (stereo not given) has a residual activity of 93%. O=C1NC(=O)c2c1c1c3ccccc3[nH]c1n1cncc21 was tested, and the residual activity was 58%. Molecule Nc1ncnc2c1c(-c1ccc(Oc3ccccc3)cc1)cn2C1CCCC1 has a residual activity of 98%. O=c1cc(N2CCOCC2)oc2c1ccc1ccccc12 showed a residual activity of 50%. For CCCC(=O)Oc1ccc2[nH]c(C(=O)c3cc4ccccc4[nH]3)cc2c1, the residual activity was 103%. CCN(CC)CCNC(=O)c1c(C)[nH]c(/C=C2\C(=O)Nc3ccc(Cl)cc32)c1C gave a residual activity of 4%. In the case of O=C(CCCc1ccc(-c2ccccc2F)cc1)Nc1ccc(O)cc1, the residual activity is reported as 104%. For NC(=O)Nc1sc(-c2ccc(F)cc2)cc1C(N)=O, the residual activity was 87%. Work on O=C(c1ccccc1)c1ccc(N2CCOCC2)cc1O yielded a residual activity of 97%. O=C(O)/C=C/c1cc(Br)c(Br)c(Br)c1Br gave a residual activity of 53%. In the case of O=c1cc(N2CCNCC2)oc2c(-c3ccccc3)cccc12, the residual activity is reported as 96%. With O=C1Nc2ccc(Cl)cc2/C1=C/c1cc(Cl)c(O)c(Cl)c1 the residual activity was 88%. CC(C)[C@H](CO)Nc1nc(Nc2cc(N)cc(Cl)c2)c2ncn(C(C)C)c2n1 gave a residual activity of 60%. With O=C1C(Cl)=C(N2C(=O)CCC2=O)C(=O)c2ccccc21 the residual activity was 89%. With CC(C)c1nn(-c2c(Cl)cccc2Cl)c2nc(Cc3ccc(OCCO)cc3)[nH]c(=O)c12 the residual activity was 98%. Work on Nc1nc(Nc2ccc(S(N)(=O)=O)cc2)nn1C(=O)c1c(F)cccc1F yielded a residual activity of 18%.

These molecules were tested against Homeodomain-interacting protein kinase 2 (Homo sapiens) (UniProt Q9H2X6). Details: at 1 µM.
Homeodomain-interacting protein kinase 2 (Homo sapiens), sequence (Q9H2X6 whole entry, looked up): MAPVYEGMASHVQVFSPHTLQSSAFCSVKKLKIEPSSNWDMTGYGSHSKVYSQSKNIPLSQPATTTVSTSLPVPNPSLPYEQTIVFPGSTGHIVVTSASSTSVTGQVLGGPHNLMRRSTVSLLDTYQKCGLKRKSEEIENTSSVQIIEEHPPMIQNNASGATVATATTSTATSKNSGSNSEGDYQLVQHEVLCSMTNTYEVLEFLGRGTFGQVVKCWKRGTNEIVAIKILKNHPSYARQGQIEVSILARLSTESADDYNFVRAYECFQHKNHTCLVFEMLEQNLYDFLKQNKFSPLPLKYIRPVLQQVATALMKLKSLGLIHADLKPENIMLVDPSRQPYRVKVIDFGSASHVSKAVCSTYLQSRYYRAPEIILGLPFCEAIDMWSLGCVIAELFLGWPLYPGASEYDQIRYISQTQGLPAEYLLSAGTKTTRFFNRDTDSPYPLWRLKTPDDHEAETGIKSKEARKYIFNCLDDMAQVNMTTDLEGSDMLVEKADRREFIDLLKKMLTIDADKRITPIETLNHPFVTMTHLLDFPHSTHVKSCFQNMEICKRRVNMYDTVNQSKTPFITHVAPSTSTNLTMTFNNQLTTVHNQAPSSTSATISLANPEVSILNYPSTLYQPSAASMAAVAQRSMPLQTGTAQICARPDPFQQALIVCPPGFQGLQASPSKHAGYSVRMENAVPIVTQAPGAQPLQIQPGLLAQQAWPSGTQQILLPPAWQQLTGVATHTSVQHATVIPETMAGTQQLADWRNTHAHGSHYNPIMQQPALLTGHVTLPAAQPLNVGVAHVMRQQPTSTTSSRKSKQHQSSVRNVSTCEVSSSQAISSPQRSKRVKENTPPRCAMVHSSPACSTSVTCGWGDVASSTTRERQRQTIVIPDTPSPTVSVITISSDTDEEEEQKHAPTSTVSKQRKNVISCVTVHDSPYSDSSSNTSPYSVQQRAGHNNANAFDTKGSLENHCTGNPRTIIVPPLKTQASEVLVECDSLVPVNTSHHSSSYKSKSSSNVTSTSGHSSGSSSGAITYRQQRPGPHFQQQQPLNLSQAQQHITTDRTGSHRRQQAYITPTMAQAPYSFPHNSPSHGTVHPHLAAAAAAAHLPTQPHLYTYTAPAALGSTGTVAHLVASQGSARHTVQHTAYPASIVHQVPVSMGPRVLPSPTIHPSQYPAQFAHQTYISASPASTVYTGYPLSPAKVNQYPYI
In the case of COc1ccc2c(c1)c(C1=C(c3c[nH]c4ccccc34)C(=O)NC1=O)cn2CCCN(C)C, the residual activity is reported as 57%. COc1cc2nccc(Oc3ccc(NC(=S)NC(=O)c4ccccc4C)cc3)c2cc1OC gave a residual activity of 100%. CC(C)(C)n1nc(Cc2cccc3ccccc23)c2c(N)ncnc21 showed a residual activity of 101%. Molecule O=C(NC(NC(=S)Nc1ccc(F)c([N+](=O)[O-])c1)C(Cl)(Cl)Cl)C(c1ccccc1)c1ccccc1 (stereo not given) has a residual activity of 104%. Molecule Nc1ncnc2c1cnn2-c1ccccc1 has a residual activity of 101%. O=C1NC(=O)C(c2c[nH]c3ccccc23)=C1c1c[nH]c2ccccc12 showed a residual activity of 76%. O=C1NC(=O)c2c1c1c3ccccc3[nH]c1n1cncc21 gave a residual activity of 30%. With Nc1ncnc2c1c(-c1ccc(Oc3ccccc3)cc1)cn2C1CCCC1 the residual activity was 96%. O=c1cc(N2CCOCC2)oc2c1ccc1ccccc12 gave a residual activity of 70%. Molecule CCCC(=O)Oc1ccc2[nH]c(C(=O)c3cc4ccccc4[nH]3)cc2c1 has a residual activity of 102%. Molecule CCN(CC)CCNC(=O)c1c(C)[nH]c(/C=C2\C(=O)Nc3ccc(Cl)cc32)c1C has a residual activity of 6%. For O=C(c1cc2cc(O)ccc2[nH]1)c1cc2cc(O)ccc2[nH]1, the residual activity was 83%. With CN(C)S(=O)(=O)c1ccc2c(c1)/C(=C/c1cc3c([nH]1)CCCC3)C(=O)N2 the residual activity was 97%. For Oc1cccc(-c2nc(N3CCOCC3)c3oc4ncccc4c3n2)c1, the residual activity was 84%. In the case of O=C(CCCc1ccc(-c2ccccc2F)cc1)Nc1ccc(O)cc1, the residual activity is reported as 111%. NC(=O)Nc1sc(-c2ccc(F)cc2)cc1C(N)=O gave a residual activity of 94%. Cc1cc(C)c(/C=C2\C(=O)Nc3ccccc32)[nH]1 was tested, and the residual activity was 80%. In the case of O=C(c1ccccc1)c1ccc(N2CCOCC2)cc1O, the residual activity is reported as 97%. O=C(O)/C=C/c1cc(Br)c(Br)c(Br)c1Br was tested, and the residual activity was 83%. For O=c1cc(N2CCNCC2)oc2c(-c3ccccc3)cccc12, the residual activity was 97%. O=C1Nc2ccc(Cl)cc2/C1=C/c1cc(Cl)c(O)c(Cl)c1 showed a residual activity of 76%. Work on CC(C)[C@H](CO)Nc1nc(Nc2cc(N)cc(Cl)c2)c2ncn(C(C)C)c2n1 yielded a residual activity of 86%. Work on O=C1C(Cl)=C(N2C(=O)CCC2=O)C(=O)c2ccccc21 yielded a residual activity of 102%. Cn1c2ccccc2c2c3c(c4c5ccccc5n(CCC#N)c4c21)CNC3=O showed a residual activity of 20%. With CC(C)c1nn(-c2c(Cl)cccc2Cl)c2nc(Cc3ccc(OCCO)cc3)[nH]c(=O)c12 the residual activity was 99%. Nc1nc(Nc2ccc(S(N)(=O)=O)cc2)nn1C(=O)c1c(F)cccc1F was tested, and the residual activity was 48%.
